Tested on: Vero E6 infected with SARS-CoV-2
Test: morphology score (similarity to uninfected cells); higher = more like uninfected cells
Conditions: 24 h

| SMILES | morphology score |
| --- | --- |
| CN(C)C(=O)[C@H](O)[C@H](Cc1ccccc1)NC(=O)c1cc2cc(Cl)ccc2[nH]1 (10 µM) | 0.225 |
| Fc1ccc(C(c2ccc(F)cc2)N2CCN(C/C=C/c3ccccc3)CC2)cc1 [flunarizine] (10 µM) | 0.364 |
| CCCCN(CCCC)CCCOC(=O)c1ccc(N)cc1 [butacaine] (10 µM) | 0.206 |
| CC(C)(O)c1ccccc1CC[C@@H](SCC1(CC(=O)O)CC1)c1cccc(/C=C/c2ccc3ccc(Cl)cc3n2)c1 [montelukast] (10 µM) | 0.169 |
| O=C(CCCN1CCN(c2ccccn2)CC1)c1ccc(F)cc1 [azaperone] (10 µM) | 0.13 |
| CC(=O)O/N=C1\C(=O)N(Cc2cc(Cl)ccc2Cl)c2ccc(Cl)cc21 (10 µM) | 0.395 |
| O=C(CCCCCCCC(=O)NCCO)NCCO [adelmidrol] (10 µM) | -0.0406 |
| CCC(C)C(C(=O)OCC[N+](C)(CC)CC)c1ccccc1 (stereo not drawn) [valethamate] (10 µM) | 0.0952 |
| CN1CCN(S(=O)(=O)c2ccc(-c3cnc(N)c(C(=O)Nc4cccnc4)n3)cc2)CC1 (0.833333 µM) | 0.224 |
| O=C(O)Cc1ccc(OCCNC[C@H](O)c2ccccc2)cc1 (10 µM) | -0.102 |
| Cc1[nH]c(=O)c(C#N)cc1-c1ccc2nccn2c1 [olprinone] (10 µM) | 0.0999 |
| COc1ccc2c(c1)CN(C)CC2c1ccc(Cl)c(Cl)c1 (stereo not drawn) [diclofensine] (10 µM) | 0.0249 |
| CCCCC(F)(F)[C@@]1(O)CC[C@H]2[C@@H](CC(=O)[C@@H]2CCCCCCC(=O)O)O1 [lubiprostone] (10 µM) | 0.0116 |
| CNCC(O)c1ccc(O)c(O)c1 (racemic) [DL-Adrenaline] (10 µM) | 0.188 |
| CCOC(=O)C1=C(N)Oc2ccc(Br)cc2C1C(C#N)C(=O)OCC (stereo not drawn) (10 µM) | 0.0924 |
| CCC[C@@H]1CC2=CC(=O)CC[C@]2(C)[C@H]2CC[C@@]3(C)[C@@H](CC[C@@]3(O)CCC(=O)O)[C@H]12 (10 µM) | 0.105 |
| O=C(O)c1ccccc1C(=O)Nc1ccc(S(=O)(=O)Nc2nccs2)cc1 [phthalylsulfathiazole] (10 µM) | 0.162 |

| SMILES | morphology score |
| --- | --- |
| CCN(CC)CCOC(=O)C1(c2ccccc2)CCCC1 [caramiphen] (10 µM) | 0.145 |
| CCOC(=O)Nc1ccc2c(c1)N(C(=O)CCN1CCOCC1)c1ccccc1S2 [moracizine] (10 µM) | 0.154 |
| CC[N+](C)(CC)CC(=O)Nc1c(C)cccc1C [N-methyllidocaine-iodide] (10 µM) | 0.0478 |
| Cc1cc2sc(NC(=O)Cc3ccccc3)nc2cc1Cl (10 µM) | 0.407 |
| Cc1c(C(=O)NN2CCCCC2)nn(-c2ccc(Cl)cc2Cl)c1-c1ccc(Cl)cc1 [rimonabant] (10 µM) | 0.17 |
| C[C@]12CC[C@H]3[C@@H](CC[C@]4(O)C[C@@H](O)CC[C@]34C=O)[C@@]1(O)CC[C@@H]2C1=CC(=O)OC1 [K-strophanthidin] (0.833333 µM) | 0.0264 |
| Cc1c(CN(C)C(=O)/C=C/c2cnc3c(c2)CCC(=O)N3)oc2ccccc12 (10 µM) | 0.182 |
| CCOC(=O)[C@@H](N)CCC(=O)N[C@@H](CSCc1ccccc1)C(=O)N[C@@H](C(=O)OCC)c1ccccc1 [ezatiostat] (10 µM) | 0.202 |
| COc1cc(-n2c(=S)[nH]c3ccccc3c2=O)c(Cl)cc1Cl [mdivi-1] (10 µM) | -0.0304 |
| CC[C@@H](CO)NC(=O)[C@@H]1C=C2c3cccc4[nH]cc(c34)C[C@H]2N(C)C1 [methylergometrine] (10 µM) | 0.112 |
| O=C(Nc1cccc(Nc2ncc(Br)c(NCCc3cnc[nH]3)n2)c1)N1CCCC1 (10 µM) | -0.00186 |
| NS(=O)(=O)c1cccc2c1c([N+](=O)[O-])cc1nc(O)c(O)nc12 (10 µM) | -0.0523 |
| C[C@H]1[C@H](C)CC[C@]2(C(=O)O)CC[C@]3(C)C(=CC[C@@H]4[C@@]5(C)C[C@@H](O)[C@H](O)[C@@](C)(CO)[C@@H]5CC[C@]43C)[C@H]12 [asiatic-acid] (10 µM) | -0.135 |
| O=c1nc2ccccc2c2n1CC(CN1CCN(c3ccccc3)CC1)N2 (stereo not drawn) (10 µM) | 0.221 |
| CCCCCCCCCCCCCCC[C@@H](O)[C@@H](N)CO [safingol] (10 µM) | -0.197 |
| OC(CCN1CCCCC1)(c1ccccc1)C1CC2C=CC1C2 (stereo not drawn) [biperiden] (10 µM) | 0.48 |
